In PubChem BioAssay AID1851 (National Center for Advancing Translational Sciences (NCATS), 2009):
Hit rate of the full screen: of about 16,000 compounds, about 2,600 (16%) were called active. Inconclusive results (about 20%) are left out. Calls follow the shape of the dose curve; as a rule, active = well fitted curve in the direction sought with a large enough effect; inconclusive = small, poorly fitted or top-dose-only effect, or effect the other way; inactive = no such curve, though single readings can be large or run the other way. For the sample, actives were picked, then their nearest neighbours and some compounds at random.

What follows are compounds tested against Cytochrome P450 2D6 (Homo sapiens) (UniProt P10635) (assay: Cytochrome panel assay with activity outcomes). Conditions: recombinant CYP, pro-luciferin dealkylation, luminescence, p450-cyp2d6; series mostly up to 57.1 µM; activity, negative = inhibition: at the top concentration.
Sequence of Cytochrome P450 2D6 (Homo sapiens) (P10635 whole entry, looked up): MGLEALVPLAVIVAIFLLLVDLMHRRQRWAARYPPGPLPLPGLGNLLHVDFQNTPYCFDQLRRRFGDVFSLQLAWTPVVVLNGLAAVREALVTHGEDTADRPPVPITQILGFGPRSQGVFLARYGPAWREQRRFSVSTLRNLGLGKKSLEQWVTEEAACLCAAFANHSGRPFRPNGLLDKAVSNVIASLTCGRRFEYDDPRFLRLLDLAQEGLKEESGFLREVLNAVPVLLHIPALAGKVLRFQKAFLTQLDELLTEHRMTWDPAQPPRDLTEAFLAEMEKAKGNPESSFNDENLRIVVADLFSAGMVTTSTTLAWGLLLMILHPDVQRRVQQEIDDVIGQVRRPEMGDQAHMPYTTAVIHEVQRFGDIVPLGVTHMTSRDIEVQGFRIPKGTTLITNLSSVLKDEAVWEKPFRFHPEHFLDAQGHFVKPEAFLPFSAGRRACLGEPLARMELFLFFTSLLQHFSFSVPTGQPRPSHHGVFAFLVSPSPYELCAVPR
% is scaled to controls: 0 for no effect and ±100 for the full control effect.

**Q.** For CC(=O)[C@@H]1CC[C@@H]2[C@@H]3CCC4=CC(=O)CC[C@@]4(C)[C@H]3CC[C@]21C, which activity, negative = inhibition is on record?
**A.** -11.4% [at 25.6 µM] (inactive)

**Q.** C[C@@]12CC[C@H](O)C[C@@H]1CC[C@H]1[C@@H]2C[C@@H](O)[C@]2(C)[C@@H](C3=CC(=O)OC3)CC[C@]12O was tested. Which “activity, negative = inhibition” value did it give?
**A.** -7.6% [at 25.6 µM] (inactive)

**Q.** Which AC50 does the source give for O=C(O)c1cc[c]([Hg][S]c2ncnc3nc[nH]c23)cc1 here?
**A.** 1 µM (active)

**Q.** Cc1ccc(C2(c3ccc(C)c(O)c3C)CCN(C)CC2)c(C)c1O was tested. Which activity, negative = inhibition did it give?
**A.** -18.9% [at 11.4 µM] (inactive)

**Q.** How did the “activity, negative = inhibition” value turn out when CCCCN1C(=O)/C(=C/c2ccc(N(C)C)cc2)C(=O)N(Cc2ccco2)C1=O was run?
**A.** 2.94% (inactive)

**Q.** CCC(=Nc1cc(OC)ccc1OC)c1c(O)[nH]c(=O)[nH]c1=O was tested. Which “activity, negative = inhibition” value did it give?
**A.** -20% (inactive)

**Q.** Which “activity, negative = inhibition” value does the source give for COc1cc2c(cc1OC)[C@@]13CCN4CC5=CCO[C@H](CC(=O)O)[C@@H]([C@H]1N2)[C@H]5C[C@H]43 here?
**A.** -8.05% [at 11.4 µM] (inactive)

**Q.** CC1=C(CC[C@H](C)CO)O[C@@H]2C[C@@H]3[C@H]4CC[C@H]5C[C@@H](O)CC[C@]5(C)[C@@H]4CC(=O)[C@@]3(C)[C@@H]12 was tested. Which “activity, negative = inhibition” value did it give?
**A.** -3.67% [at 11.4 µM] (inactive)

**Q.** For CCSCC[C@H](N)C(=O)O, which “activity, negative = inhibition” value is on record?
**A.** 2.98% [at 11.4 µM] (inactive)

**Q.** For NCCc1ccc(S(=O)(=O)F)cc1, which AC50 is on record?
**A.** 39.8 µM (active)

**Q.** For C1C[C@@H]2CN(CCCN3CCOCC3)[C@@H](C1)O2, which “activity, negative = inhibition” value is on record?
**A.** -5.61% [at 11.4 µM] (inactive)

**Q.** Which “activity, negative = inhibition” value does the source give for CS(=O)c1ccc(-c2nc(-c3ccc(F)cc3)c(-c3ccncc3)[nH]2)cc1 (configuration not stated) here?
**A.** 8.63% (inactive)

**Q.** O=C(c1ccccc1F)c1cn(CC(=O)N2CCOCC2)c2ccccc12 was tested. Which “activity, negative = inhibition” value did it give?
**A.** -6.53% (inactive)

**Q.** Which AC50 does the source give for Cc1ccc(N2C(=O)/C(=C/N3CCN(C(=O)c4ccco4)CC3)C(=O)NC2=S)cc1C here?
**A.** 0.0282 µM (active)

**Q.** O=C(O)Cc1cnc[nH]1 was tested. Which “activity, negative = inhibition” value did it give?
**A.** -2.85% (inactive)

**Q.** Which AC50 does the source give for CC[N@+]1(C)CCC[C@@H](OC(=O)C(O)(c2ccccc2)c2ccccc2)C1 here?
**A.** 5.01 µM (active)

**Q.** O=C(O)CCCc1ccc(N(CCCl)CCCl)cc1 was tested. Which activity, negative = inhibition did it give?
**A.** 1.05% [at 25.6 µM] (inactive)

**Q.** For CC(C)[C@H](CO)Nc1nc(Nc2cccc(Cl)c2)c2ncn(C(C)C)c2n1, which “activity, negative = inhibition” value is on record?
**A.** 2.72% (inactive)

**Q.** For C#C[C@@]1(O)CC[C@@H]2[C@@H]3CCC4=CC(=O)CC[C@@]4(C)[C@H]3CC[C@]21C, which activity, negative = inhibition is on record?
**A.** 3.54% [at 25.6 µM] (inactive)

**Q.** Which AC50 does the source give for CCN(CC)C(=O)N[C@H]1C[C@H]2c3cccc4[nH]cc(c34)C[C@@H]2N(C)C1 here?
**A.** 0.0398 µM (active)

**Q.** Which “activity, negative = inhibition” value does the source give for CN(C)CCCc1c[nH]c2ccccc12 here?
**A.** -8.71% [at 11.4 µM] (inactive)

**Q.** With CN1C[C@H](CO)C=C2c3cccc4[nH]cc(c34)C[C@@H]21 as the compound, how does the AC50 read?
**A.** 0.126 µM (active)
